Inconclusive results are not listed. Active and inactive are the calls of the source. The call rests on the fitted dose curve; in most records, active means well fitted inhibition curve with a large enough effect; inconclusive means small, poorly fitted or top-dose-only effect, or effect the other way; inactive means flat fitted curve, though single readings scatter.

For this test, the target named is ATP-dependent 6-phosphofructokinase (Trypanosoma brucei brucei) (UniProt O15648). Put plainly: qHTS Assay to Find Inhibitors of T. brucei phosphofructokinase: hit validation (AID 492961).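 Further: luminescence reports ADP formed as PFK phosphorylates fructose-6-phosphate with ATP.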 The conditions noted are these: T. brucei PFK, ADP-Glo luminescence; series mostly up to 51.4 µM. The text has this: NIH Molecular Libraries Probe Production Network [MLPCN] NIH Chemical Genomics Center [NCGC] Grant: 1 R03 MH092153-01 PI Name: Malcolm Walkinshaw, University of Edinburgh NCGC Assay Overview: Various species of the protozoan family Trypanosomatidae are responsible for a range of serious human diseases in tropical and subtropical areas of the world. […] Many of the disorders caused by trypanosomatids are fatal if left untreated, but most currently used drugs are inefficient and toxic. […] Oxidative metabolism involving the mitochondrial tricarboxylic acid cycle and oxidative phosphorylation are repressed in these parasites, and recent RNA interference (RNAi) experiments have shown that even partial depletion of certain individual glycolytic enzymes can lead to the death of cultured parasites. One such glycolytic enzyme, phosphofructokinase (PFK), catalyzes the formation of fructose-1,6-bisphosphate (F1,6BP) and ADP from fructose-6-phosphate (F6P) and ATP, and in many metabolic circumstances makes an important contribution to the control of flux through the glycolytic pathway. As a specific glycolytic target, PFK is particularly attractive as it catalyzes the first irreversible step in glycolysis, and structural and kinetic studies have shown very substantial and essential differences from corresponding host enzymes, allowing for the discovery of parasite-selective inhibitors. The goal of this screen is to find small-molecule inhibitors of T. brucei PFK using a biochemical assay that measures PFK activity as a function of ADP production. A luminescence-based assay for T. brucei PFK activity has been developed which uses luciferase to detect production of ADP. Traditional luciferase-based nucleotide detection reagents rely on ATP production as a direct substrate for the luciferase reaction; however, PFK catalyzes the transfer of a phosphate from ATP to F6P, resulting in the net depletion of ATP. To directly measure the ADP product of the PFK reaction, we used the ADP-Glo detection kit (Promega), which utilizes two separate reactions to 1) deplete all remaining uncatalyzed ATP and 2) convert all remaining ADP to ATP, which is then detected through a traditional luciferase-coupled reaction. Compounds were screened as a concentration-titration series that ranged from 57 uM to 0.7 nM.
Chain of ATP-dependent 6-phosphofructokinase (Trypanosoma brucei brucei) (O15648 whole entry, looked up): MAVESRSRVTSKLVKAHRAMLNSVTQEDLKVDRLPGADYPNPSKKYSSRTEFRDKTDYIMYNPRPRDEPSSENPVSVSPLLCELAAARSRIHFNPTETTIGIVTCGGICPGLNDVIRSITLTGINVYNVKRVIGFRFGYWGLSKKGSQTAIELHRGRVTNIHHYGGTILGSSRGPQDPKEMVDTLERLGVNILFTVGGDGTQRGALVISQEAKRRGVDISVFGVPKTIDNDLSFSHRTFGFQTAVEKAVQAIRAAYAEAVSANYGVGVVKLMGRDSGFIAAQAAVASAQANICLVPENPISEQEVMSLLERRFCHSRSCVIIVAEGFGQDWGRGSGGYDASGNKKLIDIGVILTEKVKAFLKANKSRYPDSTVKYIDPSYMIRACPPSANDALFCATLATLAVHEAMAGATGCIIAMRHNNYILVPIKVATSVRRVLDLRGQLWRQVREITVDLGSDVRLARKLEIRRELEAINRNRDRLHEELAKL
NCGC Assay Protocol Summary: Substrate buffer was dispensed into white, solid 1536-well plates at 3uL/well in 0.1M triethanolamine (TEA) buffer, pH 8.0, containing final concentrations of 5 mM MgCl2, 0.01% Tween20, 0.5 mM fructose-6-phosphate (F6P) and 0.1mM ATP. Then, 23 nL of compounds or DMSO were delivered to each well using a pin tool. One uL T. brucei PFK (0.1M TEA, 0.01% Tween20, 0.1% bovine serum albumin (BSA) and 1.25nM PFK, final concentrations) was then dispensed, and plates were incubated at room temperature for 45 min. The luminescent detection reagent, ADP-Glo (Promega), was then added in two steps: the first reagent, ADP-Glo (which converts remaining uncatalyzed ATP), was added at 2.5uL/well and incubated for ten minutes at room temperature, and the second component, Kinase Detection reagent (which converts ADP to ATP as a substrate for luciferase-based luminescence), was added immediately after at 5uL/well, followed by one final ten minute room temperature incubation. The plates were measured on a ViewLux plate reader for luminescent signal using a clear filter with a one second exposure. The %Activity was determined from the corrected luminescence values. As no specific T. brucei PFK inhibitors have been identified in the literature, 1x (1.25nM) and 0x PFK enzyme controls (untreated) were included to normalize %Activity of identified inhibitors; 0x enzyme values corresponded to 100%Activity (full inhibition), while 1x PFK enzyme values were used to normalize 0%Activity (no inhibition). Concentration-response curves were fitted to the signals arising from the resulting luminescence. […]
In general terms: In qHTS, concentration-response curves come from the screen itself.
Turning to `CCCCCCCCCCOCC(O)CN` (stereo not given), the molecule was classed as inactive.
For `C[C@@H]1C(=O)NC2=Nc3cccc(Cl)c3CN21` the value was “inactive”; for `CN1C(CCl)Nc2cc(Cl)c(S(N)(=O)=O)cc2S1(=O)=O` (stereo not given), “inactive”.
For `CC1(C)CCC(NC(=O)[C@@H](N)CCC(=O)O)CC1` the value was “inactive”; for `CCCCCCCCCCCCCCCC[N+](C)(C)CCN(Cc1ccc(OC)cc1)c1ncccn1`, “inactive”; for `CCN(CC)CCOC(=O)C(c1ccccc1)C1CCCCC1` (stereo not given), “inactive”.
With `CC(=O)OCC(=O)[C@@]1(OC(C)=O)[C@@H](C)C[C@H]2[C@@H]3C[C@H](F)C4=CC(=O)C=C[C@]4(C)[C@@]3(F)[C@@H](O)C[C@@]21C` the entry was “inactive”.
Regarding `CCOC(=O)COc1ccc2c(C)c(CCN(CC)CC)c(=O)oc2c1Cl`, the result was inactive.
With `N[C@@H](Cc1cnc[nH]1)C(=O)O`, the result was inactive.
With `CC(C)COC(=O)OCN1C(=O)CN(CCN2CC(=O)N(COC(=O)OCC(C)C)C(=O)C2)CC1=O` the entry was “inactive”; with `c1ccc(OCc2ccc(CCCN3CCOCC3)cc2)cc1`, “inactive”.
Turning to `CN1CCN(CCCN2c3ccccc3Sc3ccc(S(=O)(=O)N(C)C)cc32)CC1`, the call was inactive.
With `O=C1OCCN1/N=C/c1ccc([N+](=O)[O-])o1` the entry was “inactive”.
For `CCOc1ccc(Cc2nccc3cc(OCC)c(OCC)cc23)cc1OCC` the value was “inactive”; for `O=c1c(-c2ccccc2)c1-c1ccccc1`, “inactive”.
For `NCCc1ccn[nH]1` the value was “inactive”; for `CCN(CCCc1ccccc1)CCCc1ccccc1`, “inactive”; for `C[C@@H]1CN(CCCn2c3ccccc3c3ccccc32)C[C@H](C)N1`, “inactive”.
With `CN(C)C(=S)SC(=S)N(C)C`, the call was inactive.
With `COc1cc2c(cc1OC)C(C(C(=O)N(CCc1ccc(OC)c(OC)c1OC)CCc1ccc(OC)c(OC)c1OC)c1ccccc1)=NCC2` (stereo not given) the entry was “inactive”; with `Cc1c(C(N)=O)cc([N+](=O)[O-])cc1[N+](=O)[O-]`, “inactive”.
For `COc1cc(-c2ccc(=O)[nH]n2)ccc1OC(F)F` the value was “inactive”; for `CCOC(=O)OC(C)OC1=C(C(=O)Nc2ccccn2)N(C)S(=O)(=O)c2ccccc21` (stereo not given), “inactive”; for `C[C@H](O)C(=O)Nc1c(I)c(C(=O)NC(CO)CO)c(I)c(C(=O)NC(CO)CO)c1I`, “inactive”.
In the case of `Oc1ccc(Cl)c2cccnc12`, the call was inactive.
With `NC(CS)C(=O)O` (stereo not given) the entry was “inactive”; with `OC(CCN1CCCCC1)(c1ccccc1)c1ccccc1`, “inactive”; with `CC(O)(P(=O)(O)O)P(=O)(O)O`, “inactive”.
For `CN1CCC(=C2c3ccccc3Sc3ccccc32)CC1` the value was “inactive”; for `C[N+]1(CCCCC[N+]2(C)CCCC2)CCCC1`, “inactive”.
With `C#C[C@]1(O)CC[C@H]2[C@@H]3CCc4cc(OC5CCCC5)ccc4[C@H]3CC[C@@]21C` the entry was “inactive”; with `C[C@]12CCC(=O)C=C1CC[C@H]1[C@@H]3CC[C@](O)(C(=O)CO)[C@@]3(C)C[C@H](O)[C@@]12F`, “inactive”; with `CCOC(=O)c1cccc(N)c1`, “inactive”.
For the molecule `Cc1cccn2c(=O)c(-c3nnn[nH]3)cnc12`, the call was inactive.
For `CN1CCN(C(c2ccccc2)c2ccccc2)CC1` the value was “inactive”; for `CCN(CC)CCNC(=O)COc1ccc(Cl)cc1`, “inactive”.
For `Cc1c(C(C)C)c(=O)n(-c2ccccc2)n1C` the value was “inactive”; for `CCN(CC)CCOc1ccc(C(O)(Cc2ccc(Cl)cc2)c2ccc(C)cc2)cc1` (stereo not given), “inactive”; for `Nc1ccc(C(=O)Nc2ccccc2N)cc1`, “inactive”.
With `CCCCCCCCCCCCCCCCCC(=O)OCC(O)CO` (stereo not given) the entry was “inactive”.

The values are drawn from PubChem BioAssay (NCATS).
